Experimental data published in PubChem BioAssay (NCATS).
Records with an inconclusive call do not appear. Entries that show only a call come without a potency. The source made the active and inactive calls. The call rests on the fitted dose curve; in most records, active means well fitted inhibition curve with a large enough effect in the main read-out, with a control signal flat (not every such curve was filed as active); inconclusive means small, poorly fitted or top-dose-only effect, or effect the other way, or a change in a side signal; inactive means no such curve, though single readings can be large or run the other way.

Assay: Nrf2 qHTS screen for inhibitors: Validation (AID 493153)
Details: A549 ARE-Fluc reporter, 18-24 h; Potency: luciferase luminescence; viability change: measured here: cytotoxicity max response; luciferase luminescence, at 46.1 µM (top of the series)
Excerpt: NIH Molecular Libraries Probe Production Network [MLPCN] NIH Chemical Genomics Center [NCGC] MLPCN Grant: R03-MH092170-01 Assay Provider: Shyam Biswal, Johns Hopkins University Assay Overview: Nrf2 is a transcription factor that maintains cellular redox homoestasis and protects cells from xenobiotics. Nrf2 binds to the antioxidant response element (ARE) to induce gene expression of a broad spectrum of genes that encode for antioxidants. […] Finding a small molecule that act as an inhibitor of Nrf2 function would represent a novel therapeutic target that could lead to improvement in survival of patients undergoing chemo- and/or radio- therapy. 1. Shibata, T., et al., Genetic Alteration of Keap1 Confers Constitutive Nrf2 Activation and Resistance to Chemotherapy in Gallbladder Cancer. Gastroenterology, 2008. 2. Sjoblom, T., et al., The consensus coding sequences of human breast and colorectal cancers. Science, 2006. 314(5797): p. 268-74.
Assay Protocol Summary: A concentration-response assay was performed with A549 ARE_Fluc cells which are suspended in 5% FBS OPTI-MEM. Five uL were dispensed into 1536-well white TC-treated plate using the Kalypsys dispenser to achieve a density of 5000 cells/well in all columns except column 1. The plate is incubated at 37deg C at 5% CO2 for 2 hours before 23 nL of compounds are added with the Kalypsys pin tool equipped with a 1,536-pin array containing 10-nL slotted pins (FP1S10, 0.457-mm diameter, 50.8 mm long; V&P Scientific). The control compounds Budesonide and Staurosporine are both added at a concentration of 2mM and Budesonide is also added as a 1:10 titration, starting at 200uM, to achieve dose-response. After an 18-24 hour incubation at 37deg C at 5% CO2, 5ul of medium is added to column 1. Afterwards 1ul of 5x of CellTiter-Fluor (Promega) is added to every well. The plate is then incubated at 37deg C at 5% CO2 for 30 minutes before they are read on the ViewLux (Perkin Elmer) for a fluorescent read Ex=405(10)/Em=525(10) for a 3 second exposure, 2x binning, and high gain. Then 3 uL of 3x BugLite is dispensed into all wells and the plate is incubated at ambient room temperature for 15 minutes. Afterwards another ViewLux read is performed using the clear filter to get a luminescent read with the settings of 40 second exposure, 2x binning, and high gain. Cytotoxicity is assessed through the first fluorescent read and then biochemical activity against Nrf2 is measured in the luminescent read.

SMILES | viability change [%] | Potency
CCCN(CC1CC1)c1nc(C)nc(Nc2c(Cl)cc(Cl)cc2Cl)c1Cl | 7.51 | inactive
O=C(O)/C=C/C(O)c1ccc(Cl)cc1 (stereo not given) | 2.66 | inactive
CCN(CC)c1ncnc2c1ncn2[C@@H]1O[C@H](COP(=O)(O)OP(=O)(O)C(Br)(Br)P(=O)(O)O)[C@@H](O)[C@H]1O | -6.83 | inactive
O=c1[nH]c2cc([N+](=O)[O-])c([N+](=O)[O-])cc2[nH]c1=O | 0.435 | inactive
CCCCCCCCCCCCCCCC(=O)OC(CC(=O)O)C[N+](C)(C)C (stereo not given) | -1.76 | inactive
CN1C2CC(OC(=O)[C@H](CO)c3ccccc3)CC1C1OC12 (stereo not given in full) | -8.53 | inactive
CCCCC/C=C\CC(O)/C=C/c1cccc(CC(O)CCCCO)n1 (stereo not given) | -0.641 | inactive
C[N+](C)(C)CCOP(=O)(O)OP(=O)([O-])OC[C@H]1O[C@@H](n2ccc(N)nc2=O)[C@H](O)[C@@H]1O | 2.92 | inactive
CC(C)NCC(O)COc1cccc2ccccc12 (stereo not given) | 6.42 | inactive
CN(C)CCCO[C@@H]1[C@H]2OC(C)(C)O[C@H]2O[C@@H]1[C@H](O)CO | 3.16 | inactive
Clc1ccc(N2CCN(Cc3c[nH]c4ncccc34)CC2)cc1 | -2.66 | inactive
CCCCCCCCCCCCCCCCCC(=O)NCC(COP(=O)([O-])OCC[N+](C)(C)C)OCC (stereo not given) | 1.48 | inactive
OC[C@H]1O[C@@H](n2cnc3c(NC4CCCCC4)ncnc32)[C@H](O)[C@@H]1O | 2.64 | inactive
CC1CN(S(=O)(=O)c2cccc3cnccc23)CCN1 (stereo not given) | 1.98 | inactive
S=C(S)OC1CC2CC1C1CCCC21 (stereo not given) | 5.78 | inactive
N[C@@H](CC(=O)O)C(=O)O | -0.666 | inactive
Cc1nc2sccn2c(=O)c1CCN1CCC(=C(c2ccccc2)c2ccc(F)cc2)CC1 | 0.941 | inactive
CCCCCCCCCCCCCCCCCCNC(=O)OCC(COP(=O)([O-])OCC[n+]1ccsc1)OC (stereo not given) | 1.65 | inactive
Cc1cc(NC2CCCCC2)nc(-n2nc(C)cc2C)n1 | -6.43 | inactive
C=CC(=O)c1ccc(CCCCCC)cc1 | -13 | inactive
